Molecules are shown by their SMILES. Among all 420,000 compounds or so, about 50,000 (12%) were called active. About 26% were inconclusive and are not listed. The full list was thinned out, with actives kept by preference. Values without a mark were called inactive. The call rests on the fitted dose curve; in most records, active means well fitted inhibition curve with a large enough effect; inconclusive means small, poorly fitted or top-dose-only effect; inactive means flat fitted curve, though single readings scatter.

Data on 29 compounds can be found in PubChem BioAssay AID686979 (National Center for Advancing Translational Sciences (NCATS), 2013).
On the % scale 0 is the no-effect control and ±100 the full control effect; potency means the concentration at half of the fitted maximal effect.

The test is described as follows: qHTS for Inhibitors of human tyrosyl-DNA phosphodiesterase 1 (TDP1): qHTS in cells in presence of CPT. Further: nearly all actives have a fitted effect of over 55% in size. Conditions: chicken DT40 Tdp1-/-;hTDP1 cells + 20 nM CPT, ATP luminescence, 48 h; series mostly up to 46.2 µM; activity change, negative = growth inhibition: at the top concentration. Summed up: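 Chicken DT40 Tdp1-/- cells complemented with human TDP1, 400 cells/well, exposed to compounds plus 20 nM camptothecin for at least 48 h at 37 C; viability read as ATP content by CellTiter-Glo luminescence.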
(In qHTS, concentration-response curves come from the screen itself.)
Consider `COC(=O)C1=C(c2ccccc2)C[C@@H]2CC[C@H]1N2C(=O)NCc1ccco1`, for which the “activity change, negative = growth inhibition” value is -25.1%.
As to `Clc1ccc([C@@H]2C[C@H]3CC[C@@H]2N3)cn1`, the Potency entry is “inactive”.
Turning to `O=c1[nH]c(O)c(C=Nc2cc(F)cc(F)c2)c(=O)[nH]1`, the “activity change, negative = growth inhibition” value is 1.21%.
Same read-out and setting: as for `CCN1CCN(Cc2cc(OC)c3c(c2)OCO3)CC1`, the figure is -11.6%.
As to `Fc1ccc(N2CCN(Cc3ccc4c(c3)OCO4)CC2)cc1`, the “activity change, negative = growth inhibition” value is -24.2%.
As to `CC(=C1C(=O)c2ccccc2C1=O)N1CCN(CCN=Cc2c(O)n(C)c(=O)n(C)c2=O)CC1`, the “activity change, negative = growth inhibition” value was -15%.
With `Cc1ccc(Cl)cc1N1CCN(C(=O)C2CCC(CNS(=O)(=O)c3cccs3)CC2)CC1` (centres undefined), the Potency is 20.6 µM (active).
The same measure, in the same setting: as for `CC(CCC(=O)O)C1CCC2C3C(O)C[C@@H]4CC(O)CC[C@@]4(C)C3CC[C@@]12C` (some centres undefined), the entry is “inactive”; as for `COC(=O)C1=C(c2ccc(OCc3ccccc3)cc2)C[C@@H]2CC[C@H]1N2C(=O)NCc1cccc(F)c1`, 25.9 µM (active); as for `N#CC1=C(N)Oc2c(c(=O)oc3ccccc23)C1c1ccccc1OC(=O)c1cccs1` (centres undefined), 18.4 µM (active).
As for `CCCCC/C=C\C/C=C\C/C=C\CCCCCCC(=O)NCCO`, the “activity change, negative = growth inhibition” value was 0.621% [at 4.12 µM].
Consider `Cc1ccc2c(c1)C1CN(C)CCC1N2C(=O)Cn1nnc(-c2ccccc2F)n1` (centres undefined), for which the “activity change, negative = growth inhibition” value is 7.4%.
On the same count and under the same terms, then `CN(C)C(=O)Oc1cc(=O)n2c3c(cccc13)CCC2`, with -1.55%; and `O=C(c1ccccc1[N+](=O)[O-])N1CCC2(CC1)OCCO2`, with -10.9%.
As to `CN1CCN(C(=S)SCC(=O)Nc2ccc(Cl)cc2C(=O)c2ccccc2)CC1`, the Potency is 14.6 µM (active).
With `CCOP(=O)(OCC)C(Cc1ccccc1)N=C(c1ccccc1)c1ccccc1` (centres undefined), the Potency is 16.4 µM (active).
For `c1cncc(CNCCc2c[nH]c3ccccc23)c1`, the “activity change, negative = growth inhibition” value is -21.5%.
For the compound `CCCCCCCCCCCCn1ccc(=N)cc1`, the Potency is 0.461 µM (active).
On to `Nc1ccc(Cc2ccc(N)c(Cl)c2)cc1Cl`, for which the “activity change, negative = growth inhibition” value was -10.3%.
On the same count and under the same terms, as for `CCN(CC)CCOC(=O)c1cc2cc(COC)ccc2o1`, the figure is -2.18%.
In the case of `C[C@@H]1CC[C@@]2(OC1)O[C@H]1C[C@H]3[C@@H]4CC=C5C[C@@H](O)[C@H](O)C[C@]5(C)C4CC[C@]3(C)[C@H]1[C@@H]2C` (some centres undefined), the Potency is 20.6 µM (active).
For the compound `CC(=O)c1c(O)n(C2CCCCCC2)c(=O)[nH]c1=O`, the Potency is 18.4 µM (active).
Regarding `Cc1ccc(Cn2c(C)c3cnn(CC(=O)N4CCC5(CC4)OCCO5)c(=O)c3c2C)cc1`, the Potency was 20.6 µM (active).
As to `CN(C)/C=C(\C=[N+](C)C)c1[nH]ncc1[N+](=O)[O-]`, the “activity change, negative = growth inhibition” value is 2.42%.
For the compound `O=c1[nH]c2ccccc2n1C1CCN(C(c2ccccc2)c2nnnn2Cc2ccccc2)CC1` (centres undefined), the Potency is 18.4 µM (active).
Regarding `C=C(C)C1(CCCC)C(=O)NC(=S)NC1=O`, the “activity change, negative = growth inhibition” value is -0.259%.
On the same count and under the same terms, as for `O=C1NC(=O)N(Cc2ccco2)C(=O)/C1=C\c1cccn1CCOc1ccccc1`, the figure is -17.9%; as for `COc1ccccc1C1=NCc2nnc(CSC)n2-c2ccc(Cl)cc21`, 10.2%.
Regarding `CN1CCN(Cc2ccc(OC(F)(F)F)cc2)CC1`, the “activity change, negative = growth inhibition” value is 0.372%.
